The whole screen tested about 2,500 compounds, of which about 1,100 (44%) were called active.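 The calls were made as follows: active = inhibition above 50% at 4 µM in the single-point screen; inactive = inhibition of 50% or less.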 The set was probably picked from earlier hits. The list shows a part of the results.
Test: blockers of TNF-a NF-kB luciferase induction – cell-based, HEK293T NF-kB-Luc, luminescence, selectivity assay for NOD1/NOD2 signaling inhibitor project, primary screen (AID 1852)
Conditions: TNF-a induced, 14 h, at 4 µM, hits give high values

inhibition, inactive:
O=C(c1ccc2c(c1)N(Cc1ccccc1)C(=O)c1ccccc1S2)N1CCCC1 34.7%, COc1cccc(C(=O)/C=C/c2ccc(OCC#N)c(OC)c2)c1 -58.9%, COc1cc(C(=O)Nc2cccc(-c3nc4cc(C)ccc4o3)c2)cc(OC)c1OC -51.1%, COc1ccccc1CN(C)C(=O)c1cc(-c2cc(OC)c(OC)c(OC)c2)nc2ccccc12 20.3%, COc1cccc(OCc2cc(C(=O)NCc3cnc4ccccn34)no2)c1 4.4%, CC(C)NC(=O)c1sc(=S)n2c1[nH]c(=O)c1ccc(C(=O)NCCc3ccc(Cl)cc3)cc12 42.5%, Cc1cc(C(=O)N/N=C/c2ccc([N+](=O)[O-])s2)c2ccccc2n1 37.2%, Cc1ccccc1CN(CC(=O)Nc1cccc([N+](=O)[O-])c1)S(=O)(=O)c1ccc(Cl)cc1 -15.8%, COC(=O)C1CCN(C(=O)C2CCN(C(=O)[C@@H](NS(=O)(=O)c3ccc(C)cc3)C(C)C)CC2)CC1 15.9%, O=C(CN1CCCCCC1)Nc1ccc(Br)cn1 -21.9%, Cc1cc(C)n(Cc2ccc(NC(=O)c3ccc(COc4ccccc4Br)cc3)cc2)n1 46.2%, O=C(Nc1nc2ccccc2n1Cc1ccc(Cl)cc1)c1ccco1 41.5%, COc1ccc(C(C(=O)NC2CCCCC2)N(C(=O)CCl)c2ccccc2Cl)cc1 (stereo not drawn) 6.2%, CCC(C)(C)c1ccc(OCCCC[n+]2cccc(C)c2C)c(C(C)(C)CC)c1 18.8%, COc1ccc(/C=C/C(O)=C2/C(=O)N(C)C3(C)CC2c2ccccc2O3)cc1 (stereo not drawn) -8.9%, CCc1ccc(CN(C)C(=O)CCc2nc3ccccc3n(-c3ccc(OC)cc3)c2=O)cc1 41.1%, Cc1ccc(S(=O)(=O)N2CCN(CCC#N)CC2)cc1 44.4%, COc1cc(Nc2c3ccccc3nc3ccccc23)cc(OC)c1OC -0.2%, Cc1oc(-c2ccc(Cl)cc2)nc1CSCC(=O)NC1CCN(Cc2ccccc2)CC1 47.1%, CSC(=S)N/N=C(\C)c1ccc(Br)cc1 11.8%, Cc1ccc(Nc2nc(N)nc(CCl)n2)cc1 -3.9%, O=[N+]([O-])c1cc(-c2nc3nc4ccccc4nc3n2CCc2ccccc2)cc([N+](=O)[O-])c1 -12.4%, O=C(CCl)Nc1cn(-c2ccccc2)nc1-c1ccccc1 -13.7%, Cc1cc(NC(=O)c2ccccc2NS(=O)(=O)c2c(C)c(C)cc(C)c2C)no1 9.8%, COc1ccc(C)cc1S(=O)(=O)N1CCN(C(=O)c2ncoc2-c2ccc(F)cc2)CC1 14.4%, Cc1c(C)n(Cc2ccccc2)c2ncnc(Cl)c12 42.6%, Cc1ccc(-c2nc(NC(=O)c3nn(C)cc3[N+](=O)[O-])sc2C)cc1 39.6%, c1ccc(-c2csc(Nc3ccc4c(c3)OCCO4)n2)cc1 -211%, Cc1ccc(NC(=S)NC(=O)c2ccc(F)cc2)cc1S(=O)(=O)Nc1cccc(Cl)c1 32.5%, C=CCn1c(O)c(N=NC(=S)Nc2cccc(C)c2)c2ccccc21 8.8%, Cc1ccc(Cn2ccsc2=NC(=O)CCl)cc1 46.5%, O=C(NCCc1ccccc1)c1ccc2c(c1)OCCO2 48.5%, Cc1cc(/C=N/Nc2ncnc(N)c2[N+](=O)[O-])c(C)n1-c1ccccc1 3.7%, C/C(=N\NC(=O)c1ccccc1F)c1ccccn1 49.5%, COc1cccc2sc(N(CCCN(C)C)C(=O)CCS(=O)(=O)c3ccccc3)nc12 44.2%, Cc1cc(F)ccc1S(=O)(=O)Nc1ccccc1C(=O)Nc1ccccc1-c1nc2ccccc2[nH]1 1.4%, COc1ccc2cc3c(N)nn(C(=O)c4ccc(Cl)c([N+](=O)[O-])c4)c3nc2c1 43.3%, O=[N+]([O-])c1ccc(NC(=S)NCc2ccc(F)cc2)cc1 22.1%, Cc1ccc(C)c(Oc2cc(NC(=O)CCCn3nc(C)c([N+](=O)[O-])c3C)cc([N+](=O)[O-])c2)c1 -13.6%, Cc1nc(CN(C)C(=O)c2cc(COc3ccc4ncccc4c3)on2)cs1 27.2%, O=C(/C=C/c1ccc(Cl)cc1Cl)N1CCN(c2ccccc2[N+](=O)[O-])CC1 -38.9%, Cc1cc(C)cc(NC(=O)/C=C/c2ccc([N+](=O)[O-])s2)c1 -10.2%

inhibition, active:
O=C(Nc1ccc(N2CCN(C(=O)c3ccccc3F)CC2)cc1)c1cncc(Br)c1 72.9%, Oc1cccc2ccc(/C=C/c3ccccc3Br)nc12 51.4%, N=C1SCC(=O)N1c1ncc(Cc2cccc(Cl)c2)s1 101%, Cc1ccc(NC(=O)C2CCCN(c3ncnc4c3nc3n4CCCCC3)C2)nc1 (stereo not drawn) 92.6%, O=C(Nc1ccc2nc3n(c(=O)c2c1)CCCCC3)c1c(F)ccc([N+](=O)[O-])c1F 94.6%, Cc1ccccc1-c1nc(CSc2nc3c(c(=O)[nH]2)CCC3)c(C)o1 59.5%, Cc1cccc(Sc2c(C=O)c3ccccc3n2C)c1 60.5%, O=[N+]([O-])c1ccc(Sc2cccc3cccnc23)c([N+](=O)[O-])c1 103%, COc1ccc(-c2csc3ncnc(NCCN4CCOCC4)c23)cc1 89.9%, CCS(=O)(=O)c1ncc(Cl)c(C(=O)Nc2ccc(S(=O)(=O)N(C)c3ccccc3)cc2)n1 88.3%, CCS(=O)(=O)c1ncc(Cl)c(C(=O)Nc2ccc(C)cc2)n1 99.2%, Cc1ccc(C(=O)Nc2ccccc2-c2ccccc2)cc1[N+](=O)[O-] 75.4%, Cc1cccc(-n2c(SCC(=O)N3CCC(C(=O)O)CC3)nc3ccccc3c2=O)c1C 74.3%, O=c1cc(C(F)(F)F)[nH]c2ccc(OC(F)(F)F)cc12 78.8%, O=[N+]([O-])c1ccc(O)c(/C=N\N=C2c3ccccc3-c3ccccc32)c1 77%, CC(C)(C)c1ccc(-n2ncc3c2CCCC3NC(=O)C2(C(N)=O)CC2)cc1 (stereo not drawn) 61.3%, C/C(=N\NC(=O)c1nnn(-c2nonc2N)c1CN1CCc2ccccc21)c1ccccc1O 78.8%, Cc1ccc(Cl)cc1N1CCN(C(=O)c2cc3c(=O)[nH]c4ccccc4c3n2C)CC1 89.7%, COc1ccc(Nc2cc(Nc3cc(OC)c(OC)c(OC)c3)ncn2)cc1 59.9%, O=C(N/N=C/c1ccc([N+](=O)[O-])s1)c1ccccc1Br 50.8%, Cc1ccc2oc(Nc3nc(-c4ccccc4)cc(=O)[nH]3)nc2c1 93%, Cc1ccc2c(c1)[nH]c1c(N3CCN(Cc4ccccc4)CC3)ncnc12 72.7%, O=C(CN1CCCC1)N/N=C/c1c(O)ccc2ccccc12 87.6%, Cn1c(/C=C/c2ccc(Cl)cc2Cl)c([N+](=O)[O-])c(=O)n(C)c1=O 71.4%, COc1ccc(-n2c(C)c(C(C)=O)c3cc(OC(C)=O)ccc32)cc1 94.8%, Cc1cccc(Cc2cnc(N3C(=N)SC(C)C3=O)s2)c1 (stereo not drawn) 100%, Cc1ccc(NC(=O)C2=C(c3ccccc3)S(=O)(=O)CCS2(=O)=O)cc1 65%, CC[n+]1c(/C=C/N(C)c2ccccc2)n(-c2ccccc2)c2ccc(-c3nc4ccccc4s3)cc21 102%, O=C(OCn1ncc(Cl)c(Cl)c1=O)c1ccc(F)cc1 83.1%, Cc1ccc(S(=O)(=O)Nc2nc3ccccc3nc2Nc2cccc(S(=O)(=O)N3CCCC3)c2)cc1 71%, S=C(NNc1ccnc2cc(Cl)ccc12)Nc1ccccc1Cl 64.6%, COCCn1c(C)cc(C(=O)COc2ccc(C)nc2[N+](=O)[O-])c1C 79.2%, COc1ccc(-c2cncnc2-c2ccc(OC)cc2O)cc1 79.8%, O=C(COC(=O)c1ccccc1C(=O)c1ccc(Cl)c([N+](=O)[O-])c1)NC1CC1 73.1%, O=c1cc(C(F)(F)F)[nH]c2ccc(C(F)(F)F)cc12 73.1%, O=C(c1ccccc1)c1nn(-c2ccc(Cl)cc2)c(=O)cc1C(F)(F)F 54.8%, COc1ccc2c(c1OC)C(=O)OC2Nc1nc(-c2ccccc2)cs1 (stereo not drawn) 62.2%, COC(=O)c1ccc2c(c1)C(C)(C)C(/C=C/c1ccc(O)cc1)=[N+]2C 60.8%, Cc1ccc(S(=O)(=O)Nc2cccc3cccnc23)cc1 105%, O=C(O)CSc1cc(NS(=O)(=O)c2ccc(Cl)cc2)c2ccccc2c1O 93.9%, COc1cc(SC)ccc1C(=O)Nc1nc2ccccc2[nH]1 103%, Cc1ccc(NC(=O)O/N=C/c2c(C)nn(C(C)(C)C)c2C)cc1Cl 90.2%, Oc1c(CN2CCc3ccccc3C2)cc(Cl)c2cccnc12 101%, CCOC(=O)/C=C/C(=O)Nc1cccc([N+](=O)[O-])c1 72.3%, O=[N+]([O-])c1cc(/C=N/Nc2nc3ccccc3[nH]2)c(O)cc1O 66.5%, Cc1ccc(S(=O)(=O)c2cc3cc(Br)ccc3oc2=O)cc1 58.4%, Cc1ccc(NC(=O)c2ccccc2NS(=O)(=O)c2ccc(Cl)s2)cc1S(=O)(=O)N1CCOCC1 84.3%, C#Cc1ccc([C@@H]2C=C(C(=O)N3CCN(Cc4ccccc4)CC3)O[C@H](OCCCCO)C2)cc1 61.3%, Cc1nn(-c2ccccc2)c(Cl)c1C(=O)N1CCN(c2ncnc3c2cnn3-c2ccccc2)CC1 86.6%, Cc1ccc(C(=O)N2CCN(c3ccc(NC(=O)c4ccc5c(c4)OCCO5)cc3)CC2)cc1 84.2%, O=C(NCc1ccccc1)C1=C[C@@H](c2csc3ccccc23)C[C@@H](OCCCCO)O1 69.1%
